Test results as given in PubChem BioAssay AID2073 (Sanford-Burnham Center for Chemical Genomics, 2009).
Hit rate of the full screen: of about 290,000 compounds, about 570 (0.2%) were called active. About 1% were inconclusive and are not listed. No stated cut-off is given here; in the data, active means inhibition mostly above about 51% (no sharp cut-off); inconclusive means no clear call, values can overlap the other calls; inactive means mostly below about 53%. Shown is part of a subset that was picked to be rich in actives.

Molecular target: Voltage-dependent N-type calcium channel subunit alpha-1B (Homo sapiens) (UniProt Q00975)
Sequence (Q00975 whole entry, looked up): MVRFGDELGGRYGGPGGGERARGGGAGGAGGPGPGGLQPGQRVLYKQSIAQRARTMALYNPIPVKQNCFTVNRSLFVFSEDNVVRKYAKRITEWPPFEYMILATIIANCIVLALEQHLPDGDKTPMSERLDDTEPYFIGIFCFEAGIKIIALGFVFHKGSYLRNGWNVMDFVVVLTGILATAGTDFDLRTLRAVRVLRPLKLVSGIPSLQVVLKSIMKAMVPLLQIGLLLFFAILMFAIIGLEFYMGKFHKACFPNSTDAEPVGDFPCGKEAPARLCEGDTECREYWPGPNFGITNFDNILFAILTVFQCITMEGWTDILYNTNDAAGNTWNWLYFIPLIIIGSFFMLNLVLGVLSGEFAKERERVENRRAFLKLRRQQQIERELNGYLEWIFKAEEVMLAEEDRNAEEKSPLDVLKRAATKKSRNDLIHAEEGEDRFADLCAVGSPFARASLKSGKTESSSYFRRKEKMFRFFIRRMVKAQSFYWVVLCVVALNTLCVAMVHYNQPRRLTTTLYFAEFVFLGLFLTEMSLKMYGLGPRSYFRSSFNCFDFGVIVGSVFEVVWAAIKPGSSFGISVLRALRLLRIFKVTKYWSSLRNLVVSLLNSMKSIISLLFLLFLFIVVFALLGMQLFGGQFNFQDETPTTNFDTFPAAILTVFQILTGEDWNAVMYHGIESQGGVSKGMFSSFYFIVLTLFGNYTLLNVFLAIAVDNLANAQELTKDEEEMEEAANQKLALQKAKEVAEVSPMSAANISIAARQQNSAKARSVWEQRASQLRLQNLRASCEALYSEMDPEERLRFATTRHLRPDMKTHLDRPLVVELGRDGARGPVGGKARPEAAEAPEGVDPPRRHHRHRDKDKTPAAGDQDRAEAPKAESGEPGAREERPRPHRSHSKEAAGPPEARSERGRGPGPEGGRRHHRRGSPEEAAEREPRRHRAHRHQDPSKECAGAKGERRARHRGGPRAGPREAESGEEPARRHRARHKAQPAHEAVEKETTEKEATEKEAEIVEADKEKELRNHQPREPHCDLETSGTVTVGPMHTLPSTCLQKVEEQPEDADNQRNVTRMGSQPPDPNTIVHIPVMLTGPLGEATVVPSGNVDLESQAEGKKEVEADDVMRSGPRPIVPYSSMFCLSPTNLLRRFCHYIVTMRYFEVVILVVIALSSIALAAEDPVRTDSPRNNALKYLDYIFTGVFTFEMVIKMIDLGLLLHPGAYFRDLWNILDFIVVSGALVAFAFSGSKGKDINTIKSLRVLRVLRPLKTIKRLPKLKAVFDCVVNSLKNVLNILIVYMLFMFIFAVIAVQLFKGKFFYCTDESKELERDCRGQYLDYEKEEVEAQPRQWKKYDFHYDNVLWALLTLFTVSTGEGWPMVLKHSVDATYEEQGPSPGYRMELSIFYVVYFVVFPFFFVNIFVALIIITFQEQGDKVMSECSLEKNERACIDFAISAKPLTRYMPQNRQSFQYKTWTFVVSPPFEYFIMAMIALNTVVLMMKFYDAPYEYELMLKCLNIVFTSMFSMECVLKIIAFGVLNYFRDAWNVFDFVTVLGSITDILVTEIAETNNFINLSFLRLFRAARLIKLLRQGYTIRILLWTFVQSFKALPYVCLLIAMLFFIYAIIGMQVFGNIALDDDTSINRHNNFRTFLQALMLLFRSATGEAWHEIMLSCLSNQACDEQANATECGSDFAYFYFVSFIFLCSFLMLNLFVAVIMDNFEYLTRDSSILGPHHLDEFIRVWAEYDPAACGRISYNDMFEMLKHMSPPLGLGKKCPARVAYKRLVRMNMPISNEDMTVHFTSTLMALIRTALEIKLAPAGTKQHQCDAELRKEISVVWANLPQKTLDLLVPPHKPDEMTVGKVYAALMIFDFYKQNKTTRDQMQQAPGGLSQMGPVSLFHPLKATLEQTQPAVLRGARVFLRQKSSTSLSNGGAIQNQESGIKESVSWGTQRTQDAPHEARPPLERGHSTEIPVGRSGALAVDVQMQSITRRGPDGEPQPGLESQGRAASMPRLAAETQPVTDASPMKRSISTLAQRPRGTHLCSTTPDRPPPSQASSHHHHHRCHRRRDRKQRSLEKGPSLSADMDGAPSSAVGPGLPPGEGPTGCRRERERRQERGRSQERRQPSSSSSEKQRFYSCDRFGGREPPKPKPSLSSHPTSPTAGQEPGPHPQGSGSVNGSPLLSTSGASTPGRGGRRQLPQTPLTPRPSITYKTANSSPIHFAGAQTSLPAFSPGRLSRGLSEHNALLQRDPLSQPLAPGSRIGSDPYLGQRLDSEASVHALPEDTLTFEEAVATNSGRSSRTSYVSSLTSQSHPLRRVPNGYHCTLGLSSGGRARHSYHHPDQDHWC
Assay: inhibitors of Mint1-CaV2.2 protein interaction, biochemical, HTRF (AID 2073)
Conditions: at 20 µM, stronger effect = higher value
[1] = measured here: average of repeat tests

SMILES	inhibition	inhibition [1] [%]
CNC(=O)/C(C#N)=C/c1ccc(-c2ccc(OC)cc2[N+](=O)[O-])o1	11.4% (inactive)	–
Cc1sc(NC(=O)CN(Cc2ccc(F)cc2)C(=O)C(C)C)c(C(N)=O)c1C	-9.6% (inactive)	–
Cc1[nH]n(-c2ccccc2)c(=S)c1C=Nc1cccc([N+](=O)[O-])c1	34.3% (inactive)	–
COc1ccc(N/C(=N/c2nc(C)cc(C)n2)NC(=O)c2ccccc2)cc1	8.5% (inactive)	–
N#Cc1c(-c2cccc(Br)c2)cc(-c2ccco2)[nH]c1=O	53.9% (active)	–
CCOc1cc(C2CC(=O)N3CN(C4CCCCC4)CSC3=C2C#N)ccc1O (stereo not drawn)	62.4% (active)	–
Cc1cccc(OCC(=O)N/N=C/C=C/c2ccco2)c1	59.6% (inactive)	16
O=C(NC(=S)Nc1cccc(S(=O)(=O)NC2=NCCC2)c1)c1cc(-c2ccco2)nc2ccccc12	61% (inactive)	23.6
N#Cc1c(N2CCCCC2)nc(N2CCCCC2)c2c1CCN(Cc1ccccc1)C2	16.2% (inactive)	–
O=C(N/N=C/c1sc(N2CCOCC2)nc1-c1ccccc1)c1cccc(S(=O)(=O)N2CCOCC2)c1	21.2% (inactive)	–
CNc1ccc(Br)cc(C(=O)/C=C/c2ccc(Cl)cc2Cl)c1=O	52.7% (active)	–
CCOC(=O)N1CCC(C(=O)NNC(=O)c2ccc(Cl)cc2Cl)CC1	6.9% (inactive)	–
COC(c1ccccc1)c1nnc(CCC(=O)NCc2cccc(-n3cccn3)c2)o1 (stereo not drawn)	10.4% (inactive)	–
C=CCN1C(=O)N/C(=C/c2ccc(N3CCOCC3)o2)C1=O	55.4% (inactive)	7.9
O=C(Nn1cnnc1)c1csc2ccccc12	-11.1% (inactive)	–
O=C(Nc1ccc(-c2nc3ccccc3o2)cc1)c1ccc2c(c1)OCO2	66.2% (active)	–
O=C(Nc1cccc(S(=O)(=O)N2CCOCC2)c1)c1c2c(nc3ccccc13)CCC2	56% (active)	–
C=CCn1c(SCC(=O)NCC2CCCO2)nc2scc(-c3ccco3)c2c1=O (stereo not drawn)	33% (inactive)	–
Fc1cccc(Cl)c1CNc1ccc(N2CCCC2)cc1	54% (active)	–
COc1ccc(C2CC(=O)N3CN(Cc4ccco4)CSC3=C2C#N)cc1 (stereo not drawn)	76.3% (inactive)	19.2
N#CC1=C2SCN(c3ccccc3)CN2C(=O)CC1c1ccccc1Cl (stereo not drawn)	57.1% (inactive)	35.2
NC1=NC[C@@H](Cc2ccc(O)cc2)N1CCc1cccc(F)c1	16.7% (inactive)	–
CCOC(=O)/C=c1\s/c(=C\c2c(OCC)ccc3ccccc23)c(=O)n1CC(=O)NCC1CCCO1 (stereo not drawn)	10.3% (inactive)	–
O=C1NC(=Nc2ccccc2)/C(=C/c2ccco2)S1	24.1% (inactive)	–

SMILES	inhibition	inhibition [1] [%]
Cc1cccc(N=C2NC(=O)/C(=C/C=C/c3ccco3)S2)c1	57.2% (inactive)	31.3
Cc1[nH]n(-c2ccccc2)c(=S)c1C=Nc1ccc([N+](=O)[O-])cc1	67% (active)	–
CN(Cc1c(C(=O)N2CCCCCCC2)nc2ccc(Cl)cn12)C1CCOC1 (stereo not drawn)	-10% (inactive)	–
CCCCNC(=O)[C@H](CSCc1ccccc1)N1Cc2ccccc2C1=O	0.1% (inactive)	–
CC(=O)N1CCC(C(=O)N2CCN(S(=O)(=O)c3cccs3)CC2)CC1	0.1% (inactive)	–
O=C(NCc1ccccc1)c1sc(=S)n2c1[nH]c(=O)c1ccccc12	-8.6% (inactive)	–
CCOc1ccc(C(=O)NC(=S)NCCCN2CCOCC2)cc1	-2.3% (inactive)	–
COc1cccc(C(C(=O)NC(C)(C)C)N(C(=O)CCC(=O)Nc2cc(C)on2)C(C)(C)C)c1OC (stereo not drawn)	-7.6% (inactive)	–
O=C(/C=C/c1ccco1)c1ccc(NC(=O)C23CC4CC(CC(C4)C2)C3)cc1	67.9% (active)	–
Cc1cc(N2CCC(C(=O)NC3CCCCC3)CC2)nc(-c2ccccc2)n1	-4% (inactive)	–
N#Cc1c(N)sc(=S)c2c1CCN(Cc1ccccc1)C2	52.4% (active)	–
CCOC(=O)C1=C(C)NC(=O)NC1c1ccc(Cl)cc1Cl (stereo not drawn)	-3.7% (inactive)	–
Cc1cc(NC(=O)OC2CCCCC2)ccc1[N+](=O)[O-]	-7.7% (inactive)	–
Cc1cccc(C)c1NCc1n[nH]c(=S)n1-c1ccccc1	-8.3% (inactive)	–
Cc1cc(C)c(C#N)c(N2CCN(S(=O)(=O)Cc3ccccc3)CC2)n1	1% (inactive)	–
CCOCCn1c(=NC(=O)c2cc(Cl)sc2Cl)sc2cc(S(N)(=O)=O)ccc21	53.8% (active)	–
NC(=O)c1ccc2c(=O)n3c(-c4cc(Cl)c(N)c(Cl)c4)csc3nc2c1	-27% (inactive)	–
Cc1c(Cl)cccc1NS(=O)(=O)c1ccc2c(c1)C1C=CCC1C(c1ccc(C(=O)O)cc1)N2 (stereo not drawn)	61% (inactive)	29.1
O=C(CCC(=O)N(CC(=O)NC1CCCCC1)Cc1ccccc1)Nc1ccccn1	-13% (inactive)	–
COc1cc(C2c3c([nH]c(=O)[nH]c3=O)Nc3ccc4ccccc4c32)ccc1O (stereo not drawn)	-1.1% (inactive)	–
COc1ccc(N2Cc3ccc(C(=O)N/N=C\c4ccc(O)cc4O)cc3C2)cc1	68.9% (inactive)	29.4
CCOC(=O)/C(C#N)=C1/C=Nc2ccccc2N1	14.4% (inactive)	–
CCOC(=O)c1c(O)cc(C)cc1Nc1ccccc1	14.3% (inactive)	–
NS(=O)(=O)c1ccc(N=Nc2c(O)c(C(=O)O)cc3ccccc23)cc1	20.5% (inactive)	–

SMILES	inhibition	inhibition [1] [%]
CCOC(=O)c1ccc(N2C(=O)CC(C(=O)OC)=C2C)cc1	3.2% (inactive)	–
CNC(=O)c1c(C)[nH]c(=S)c(C#N)c1-c1ccco1	-35.6% (inactive)	–
COc1ccccc1N1CCN(C(=O)c2ccc3nc(-c4ccco4)c(-c4ccco4)nc3c2)CC1	70% (active)	–
CCCCOc1ccc(Cl)cc1CSc1nnc(C)n1N	-4.8% (inactive)	–
CSc1ccccc1OCc1cc(C(=O)NCc2cnc(C)cn2)no1	5.6% (inactive)	–
O=C(CCCSc1ccccc1)Nc1nc(-c2ccco2)c(-c2ccco2)s1	71.8% (inactive)	-7.2
COc1cccc(NC(=O)c2ccc(-c3ccccc3[N+](=O)[O-])o2)c1	52.1% (inactive)	1.4
NNC(=O)c1oc2nc(-c3ccco3)cc(-c3ccco3)c2c1N	59.1% (active)	–
O=S(=O)(NCc1ccccc1)NCc1ccccc1	0.7% (inactive)	–
CC1(C)CC(=O)C=C(NNC(=O)C2CCCCC2)C1	1.6% (inactive)	–
O=C1c2ccccc2C(=O)N1C/C=C/CN1C(=O)c2ccccc2C1=O	0% (inactive)	–
CCOc1cccc(NC(=O)c2cccc(F)c2)c1	2.7% (inactive)	–
CCNC(=O)COC(=O)c1ccc(-n2nc(C)cc2C)cc1	5.8% (inactive)	–
CCc1ccc(C2CC(=O)N3CN(c4ccccc4)CSC3=C2C#N)cc1 (stereo not drawn)	88% (inactive)	42.4
COc1cc(OC)cc(C(=O)OCC(=O)NC(C)CCc2ccccc2)c1 (stereo not drawn)	34.5% (inactive)	–
COc1ccc(/C=C2\SC(=N)N(c3nccs3)C2=O)cc1OC	20.5% (inactive)	–
Fc1ccc(N=c2ssnc2Cl)c(F)c1	91.2% (active)	–
O=C(NCc1ccc(F)cc1)C1CCCN1C(=O)Nc1cccc(F)c1 (stereo not drawn)	8.7% (inactive)	–
CCc1ccc2[nH]c(C(=O)Nc3ccc(Br)c(C)n3)cc2c1	5.3% (inactive)	–
COc1ccccc1-c1nnc(SCC(=O)NCc2cccs2)n1N	-0.4% (inactive)	–
O=C(N/N=C/c1ccoc1)c1cc(O)cc(O)c1	18.3% (inactive)	–
C=CCN1C(=O)c2cccc3c(N4CCCCC4)ccc(c23)C1=O	53.2% (active)	–
Cc1ccc(NC(=S)c2ccccc2)cc1	-6.4% (inactive)	–
CNC(=O)c1c(O)c2cccc3c2n(c1=O)CCC3	22.2% (inactive)	–

SMILES	inhibition	inhibition [1] [%]
Cc1c(CC(=O)NCC(=O)NCC(=O)O)c(=O)oc2cc3c(cc12)CCC(C)(C)O3	16.3% (inactive)	–
Cc1[nH]cnc1C(=O)N/N=C/c1ccc([N+](=O)[O-])s1	-7.6% (inactive)	–
CCCN1C(=O)/C(=C\C=C2/Sc3ccccc3N2CCO)SC1=S	26.3% (inactive)	–
O=C(COc1ccccc1Cl)Nc1ccc(CN2CCOCC2)cc1	-4.3% (inactive)	–
COc1ccc(CN(C(=O)c2cc(=O)c3cc(C)cc(C)c3o2)C2CCS(=O)(=O)C2)cc1 (stereo not drawn)	0% (inactive)	–
O=c1cc(O)c2sc(Nc3ccc(F)cc3)nc2[nH]1	63.2% (active)	–
COc1ccccc1CC(=O)Nc1cc(OC)c(NC(=O)c2ccccc2)cc1OC	-5.3% (inactive)	–
O=C1NC(=O)/C(=C/c2ccc(N3CCOCC3)o2)N1	52.2% (inactive)	3.9
COc1ccc(Br)cc1C1CC(=O)N2CN(C)CSC2=C1C#N (stereo not drawn)	87.7% (inactive)	25.1
Oc1c(/C=C/C=C/C=Nc2ccccc2)sc(=S)n1Cc1ccccc1	50.6% (active)	–
COc1ccccc1CNc1cc(CSc2ccc(Cl)cc2)nc(C)n1	-1.5% (inactive)	–
OCCN(CCO)c1ncnc2c1sc1nc(N3CCOCC3)c3c(c12)CCCC3	16.9% (inactive)	–
Cc1ccc(NC(=O)CN2C(=O)S/C(=C/c3ccc(-c4cccc(C(=O)O)c4)o3)C2=O)cc1	62.3% (active)	–
Cc1ccc(Nc2nc(-c3ccc(C)cc3)c(CC(=O)O)s2)cc1	14.4% (inactive)	–
COc1ccc(-c2nn(-c3ccccc3)cc2C(=O)N/N=C/c2ccc([N+](=O)[O-])o2)cc1	50.6% (inactive)	11.4
Cc1cc2cc(C(c3nnnn3CC3CCCO3)N3CCCc4ccccc43)c(=O)[nH]c2cc1C (stereo not drawn)	70% (active)	–
O=c1cc2oc3cc(O)c(O)cc3c(-c3ccccc3[N+](=O)[O-])c-2cc1O	15.9% (inactive)	–
Cc1ccc(-c2nc3ccccc3o2)cc1NC(=O)c1ccc2c(c1)OCO2	-1.5% (inactive)	–
N=C1S/C(=C\c2ccco2)C(=O)N1c1nccs1	50% (active)	–
Cc1nnc(N/N=C\c2ccc(-c3ccccc3[N+](=O)[O-])o2)n1N	45% (inactive)	–
N=C1S/C(=C\c2ccco2)C(=O)N1c1ccc2c(c1)OCO2	56% (active)	–
COc1ccc(CCNC(=O)CCN2C(=O)[C@@H]3Cc4ccccc4CN3C2=O)cc1	-3.7% (inactive)	–
